Results: PubChem BioAssay AID504660 (National Center for Advancing Translational Sciences (NCATS), 2011)
In all, about 360,000 compounds went through this assay and about 3,700 (1%) were called active. No stated cut-off is given here; in the data, active means activation above about 30%; inactive means the rest. What follows is part of a selection rich in actives, with near analogues and random picks from the rest.

Target: D(1A) dopamine receptor (Homo sapiens) (UniProt P21728)
Experiment: Allosteric Agonists of the Human D1 Dopamine Receptor: qHTS; further: 0% is about no effect
Details: HEK293 T-REx D1 cells, calcium flux, agonist mode; at 2 µM; stronger effect = higher value
Procedure, shortened: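 Inducible HEK293 T-REx D1 cells, force-coupled to calcium signalling, were plated at 4000 cells/well with tetracycline and held overnight at 30 C. After no-wash calcium dye loading, compound-evoked calcium rise over 180 s flagged agonists.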

Sequence of D(1A) dopamine receptor (Homo sapiens) (P21728 whole entry, looked up): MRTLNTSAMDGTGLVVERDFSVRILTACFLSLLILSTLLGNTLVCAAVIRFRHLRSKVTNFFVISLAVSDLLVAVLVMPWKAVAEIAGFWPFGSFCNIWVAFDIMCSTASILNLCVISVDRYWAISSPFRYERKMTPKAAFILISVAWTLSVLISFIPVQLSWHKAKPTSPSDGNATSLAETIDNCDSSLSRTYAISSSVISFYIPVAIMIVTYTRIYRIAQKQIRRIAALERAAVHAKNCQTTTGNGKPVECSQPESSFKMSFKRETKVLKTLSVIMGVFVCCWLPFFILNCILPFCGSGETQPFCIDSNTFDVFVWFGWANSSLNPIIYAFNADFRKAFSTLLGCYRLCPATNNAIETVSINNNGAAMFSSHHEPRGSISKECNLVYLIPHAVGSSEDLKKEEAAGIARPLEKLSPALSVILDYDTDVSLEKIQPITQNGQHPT

activation, inactive:
CCNS(=O)(=O)c1cc(-c2nnc(Nc3cccc(C(F)(F)F)c3)c3ccccc23)ccc1C 4.19%
COc1cccc(C(=O)NCC(=O)OCc2cc(=O)n3ccsc3n2)c1 -0.454%
Cc1ccccc1CNC(=O)C(=O)NCC(c1cccs1)S(=O)(=O)c1cccs1 (stereo unspecified) 25.2%
COc1ccc(N2CCN(C(=O)[C@@H](NC(=O)c3cc(OC)cc(OC)c3)C(C)C)CC2)cc1 -0.0979%
Cc1ccc(CNC(=O)c2ccccc2CCc2ccccc2)cc1 4.45%
CCCCc1nn2c(=O)cc(COC(=O)c3ccc(NC(=O)c4ccccc4C)cc3)nc2s1 4.38%
O=S(=O)(NCC(c1ccco1)N1CCOCC1)c1cc(F)ccc1F (stereo unspecified) -2.87%
Cc1ccc(NC(=O)c2ccc(CN3CC(=O)N4CCCCC4C3=O)cc2)c(Cl)c1 (stereo unspecified) 1.1%
Cn1c(=O)[nH]c(=O)c2c1nc(NCCc1ccccc1)n2Cc1ccc(F)cc1 -2.2%
O=C(c1ccc(Cl)cc1)n1cnc2ccccc21 1.83%
Cc1cccc(C(CC(=O)NCC2(c3ccccc3)CCCC2)c2ccccc2)c1O (stereo unspecified) 2.41%
COc1ccc(N(CC(=O)NCCc2ccc(Cl)cc2)S(=O)(=O)c2c(C)nn(C)c2C)cc1 0.495%
CCOc1ccc(-c2cc(C)n3nc(C(=O)Nc4ccc(C)c(C)c4)cc3n2)cc1 0.877%
O=C(OCCN=C1NS(=O)(=O)c2ccccc21)c1cccc([N+](=O)[O-])c1 3%
CCN(CC(=O)Nc1c(F)cccc1F)C(=O)c1ccc(S(=O)(=O)N2CCCCC2)cc1 -0.0233%
Cc1cc(C)nc(NC(=O)Nc2ccccc2C(F)(F)F)n1 7.87%
CCOc1cccc2c1N[C@@H](c1ccc(C(=O)O)cc1)[C@H]1CC=C[C@@H]21 7.61%
Cc1cccc(NC(=O)Cn2c(=O)n(Cc3ccccc3)c(=O)c3c(C)c(C)sc32)c1 1.32%
CCc1ccc(CNC(=O)c2ccc(CS(=O)c3ccc(Br)cc3)o2)cc1 (stereo unspecified) 2.59%
COc1cc(NC(=O)c2cc3ccc4cccnc4c3[nH]2)cc(OC)c1OC -0.0279%
Cc1cccc(Nc2cc(C)nc(-n3nc(C)cc3C)n2)c1 -1.13%
Cc1ccc2c(c1)N(C(=O)CCC(=O)NCc1ccccc1F)CC(C)O2 (stereo unspecified) 1.03%
O=C(NCc1ccccc1)C(=O)NCC(c1ccco1)S(=O)(=O)c1ccc(Cl)cc1 (stereo unspecified) 0.796%
Cc1cc(Br)ccc1NC(=O)Cn1cnc2sc(C)c(S(=O)(=O)N3CCN(C)CC3)c2c1=O 2.4%
COc1cccc2cc(-c3nc(Cl)c4c5c(sc4n3)CC(C)CC5)c(=O)oc12 (stereo unspecified) -0.914%
Cc1ccc(C(=O)OCC(=O)Nc2ccc(Cl)cn2)cc1S(=O)(=O)N1CCOCC1 5.99%
Cc1ccc(-c2nn(CCC(=O)Nc3ccc(OC(F)(F)F)cc3)c(=O)c3ccccc23)cc1 1.41%
Cc1cccc(NC(=O)c2cccc(C(=O)Nc3cccc(C)c3C)n2)c1C 2.25%
CCOc1ccc(CCNC(=O)c2c(C)oc3ncn(C)c(=O)c23)cc1 0.93%
CCOc1ccc(-n2c(SCC(=O)NCc3ccccc3)nc3n[nH]c(C)c3c2=N)cc1 1.25%
CN(C)CCCn1c(SCc2ccc(Cl)cc2)nnc1-c1ccncc1 0.237%
Cc1ccc(OCC(=O)Nc2ccc(OCc3cc(=O)n4c(C)csc4n3)cc2)cc1C 5.64%
COc1cc(C(=O)NCC(c2ccc(Cl)cc2)N2CCOCC2)cc(OC)c1OC (stereo unspecified) -0.448%
CCC1CN(S(=O)(=O)c2cc(-c3cc(C)no3)ccc2C)c2cc(C)ccc2O1 (stereo unspecified) 8.44%
COc1ccc(C(=O)NC(=O)CSc2nnc(-c3ccco3)n2-c2ccccc2)cc1 1%
CCN(CC)S(=O)(=O)c1ccc2c(c1)N(CC(=O)NCC(C)c1ccccc1)C(=O)CO2 (stereo unspecified) 4.4%
CCN(Cc1ccccc1)C(=O)Cc1ccc(OC)c(S(=O)(=O)N2CCOCC2)c1 3.33%
COC(=O)c1ccc(Sc2ccc(F)cc2)c(N)c1 2.52%
O=Cc1cn(-c2ccccc2)nc1-c1ccccn1 -0.0617%
Cc1ccc(Cl)cc1N1CCN(C(=O)c2cn(C)c3ccc(S(=O)(=O)N(C)C4CCCCC4)cc3c2=O)CC1 3.27%
CCc1ccc(NC(=O)c2cc(S(=O)(=O)N3CCCC(C)C3)cn2C)cc1 (stereo unspecified) 3.74%
CN(Cc1nc2ccccc2c(=O)[nH]1)Cc1cc(=O)oc2ccc3ccccc3c12 -0.344%
COc1cccc(CNC(=O)c2ccc3c(c2)N(Cc2ccc(C(F)(F)F)cc2)C(=O)c2ccccc2S3)c1OC 7.24%
COc1cc(CNCCSc2nnnn2C)ccc1OCc1c(F)cccc1Cl 5.58%
CCC1CCCCN1S(=O)(=O)c1ccc(NC(=O)c2cc(=O)c3ccccc3o2)cc1 (stereo unspecified) 0.0446%
COC(=O)c1cccc(NC(=O)CSc2nc(C)cc(=O)[nH]2)c1 1.14%

activation, active:
CC(Oc1ccc2ccccc2c1)C(=O)NNC(=S)NC(=O)c1ccco1 (stereo unspecified) 50.2%
COc1ccc(C2(C)NC(=O)N(CC(=O)c3ccc4c(c3)OCO4)C2=O)cc1 (stereo unspecified) 38.5%
CCCc1nc2c(c(=O)c3ccccc3n2C)c(=O)n1C1CCCCCC1 190%
Cc1cc(C)c(S(=O)(=O)N2CCC(C(=O)OCc3c(C)noc3C)CC2)c(C)c1 45.3%
CCN(CC)c1ccc2cc(C(N)=O)/c(=N\NC(=O)c3ccncc3)oc2c1 68.8%
CC(=O)n1c(C=Nc2ccccc2)c(O)c2ccccc21 52.3%
COCc1nc2ccccc2n1Cc1ccccc1Br 30.7%
COc1cccc(C(=O)c2sc3nc(-c4ccccc4)cc(C(F)(F)F)c3c2N)c1 171%
CN(Cc1ccccc1)CC(O)COc1ccc(CNCc2cc3ccccc3s2)cc1 (stereo unspecified) 36.8%
COc1cc(/C=C2/SC(=S)N(Cc3ccccc3)C2=O)cc(OC)c1O 61.8%
